Bioassay records as filed in PubChem BioAssay.
CHO-K1 Ca PAM – nonselective activator or artifact in parental CHO-K1 calcium assay; ATP EC20, Fluo-8 calcium fluorescence; 0% at ATP EC20, 100% at ATP max; activation, % at 3 µM; 360,000 tested, 0.02% active; AID 602247;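 active = activation above the run cutoff, the mean activation of all test compounds plus 3 SD, cut at about 40% in these data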;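 note: peak over basal fluorescence ratio in a 140 s read after ATP addition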
CHO-K1 Ca antag – M1 antagonist counterscreen hit in parental CHO-K1 cells. ATP-induced calcium, Fluo-8 fluorescence. inhibition, % at 3 µM. 360,000 tested, 0.6% active. AID 602250;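 active = inhibition above a per-plate cutoff, the plate's mean sample inhibition plus 3 SD, cut at about 24% in these data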
M1 ag parental – counter-screen for M1 agonists: effect in parental CHO-K1 cells. Fluo-8 calcium fluorescence; scaled to maximal ATP response, vehicle zero. activation, % at 3 µM. 360,000 tested, 0.48% active; in the data active = activation above about 15%;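 note: untransfected CHO-K1 host cells lacking M1 receptor as counterscreen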
M1 ag – human M1 muscarinic receptor agonism; AID 588814; activation, % at 3 µM; CHO-K1 hM1, Fluo-8 calcium fluorescence, agonist mode; 0% DMSO, 100% acetylcholine EC100; 360,000 tested, 0.33% active;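 active = activation above the run's mean compound activation plus 3 SD, cut at about 16% in these data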;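 note: peak over basal fluorescence ratio within a 140 s kinetic read after compound addition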
Target sequence (P11229 whole entry, looked up): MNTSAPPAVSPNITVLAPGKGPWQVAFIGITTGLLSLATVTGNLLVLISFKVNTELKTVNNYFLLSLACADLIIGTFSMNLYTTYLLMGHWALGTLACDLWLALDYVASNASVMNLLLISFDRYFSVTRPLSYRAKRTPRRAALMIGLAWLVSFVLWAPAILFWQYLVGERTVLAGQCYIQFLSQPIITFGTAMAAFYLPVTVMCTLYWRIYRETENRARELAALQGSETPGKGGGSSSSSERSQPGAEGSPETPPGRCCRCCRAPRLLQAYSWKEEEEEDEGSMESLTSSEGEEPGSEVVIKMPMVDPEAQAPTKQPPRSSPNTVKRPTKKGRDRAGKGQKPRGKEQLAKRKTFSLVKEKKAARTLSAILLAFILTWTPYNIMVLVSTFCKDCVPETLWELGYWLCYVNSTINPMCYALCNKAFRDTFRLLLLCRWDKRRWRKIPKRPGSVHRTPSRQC
M1 PAM – potentiates human M1 receptor response to acetylcholine; CHO-K1 hM1, Fluo-8 calcium fluorescence, ACh EC20; 0% = ACh EC20, 100% = maximal ACh; 360,000 tested, 0.088% active; P11229; activation, % at 3 µM; in the data active = activation above about 19%, passing the limit was not always enough
M1 antag – blocks human M1 muscarinic receptor | P11229 | CHO-K1 hM1, Fluo-8 calcium fluorescence, ACh EC80 antagonist | inhibition, % at 3 µM | 360,000 tested, 1.3% active;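 active = percent inhibition above its own plate's cutoff, namely the mean of that plate's compound wells plus 3 SD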;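 note: peak over basal fluorescence ratio during 140 s after agonist addition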
Large screens that a line does not name were inactive. A selection: hits, their analogues and other compounds. The true share with any hit is near 2.3%.

Cc1cc2nc(-c3ccco3)c(Cc3ccccc3C(F)(F)F)n2c(C)c1Br	none (no result: M1 ag, M1 PAM, M1 antag)
COc1ccc(Cl)cc1-c1nc(-c2ccc(NC(=O)c3ccncc3)cc2)no1	none
N#Cc1c(C(F)(F)F)cc(-c2ccccc2)n(N)c1=O	CHO-K1 Ca antag 31
CN1CCN(S(=O)(=O)c2ccc(NC(=O)Nc3cccc(Cl)c3)cc2)CC1	none
COc1ccccc1COc1cccn2c(N(C)C(=O)CCC3CCCC3)c(C)nc12	none
Cc1ccc(C(=O)N2C(=S)C(c3ccc(F)cc3)=NC23CCN(C)CC3)cc1	M1 antag 56
CC(C)NC(=O)c1ccc(CN2CCc3ccccc3C2)cc1	M1 antag 45
COC(=O)C1CCN(C(c2ccc(OC)c(OC)c2)c2sc3nc(C)nn3c2O)CC1 (stereo unspecified)	M1 antag 36.1
CCOC(=O)C1CCCN(C(=S)Nc2cccc(Cl)c2)C1 (stereo unspecified)	M1 ag 74, M1 antag 62
O=C(NCCCN1CCCCC1)c1ccc(CS(=O)c2ccc(F)cc2)o1 (stereo unspecified)	none
Cc1ccc(S(=O)(=O)N(C)c2c(C)ccc(S(=O)(=O)NC(C)(C)C)c2C)cc1	none
CCn1ncc(S(=O)(=O)Nc2cc(Cl)ccc2C)c1C	none
CN(/N=C/c1ccc(-c2ccc([N+](=O)[O-])cc2)o1)c1ccccc1	CHO-K1 Ca antag 30, M1 ag parental 17
N#CC1(NC(=O)COc2cc(F)ccc2[N+](=O)[O-])CCCCC1	none
CC(NCC(O)COc1ccc2ccccc2c1)c1ccccc1 (stereo unspecified)	M1 ag parental 16
O=C(NCc1nc(-c2ccc(C(F)(F)F)cc2)no1)Nc1cc(Cl)cc(Cl)c1	CHO-K1 Ca antag 35.0
CCCCN(C)C(=O)C1CCN(Cc2ccc(OCc3ccccc3)cc2)CC1	M1 antag 41
O=C(NCc1ccco1)/C(=C/c1cccnc1)NC(=O)c1ccco1	none
CN(C)Cc1ccccc1CCc1ccccc1	M1 antag 60
CC1CCCC(N2CCN(S(=O)(=O)c3ccccc3)CC2)C1 (stereo unspecified)	none
Cc1ccc(/C=C2\C(=O)NC(=O)N2C)o1	none
CC(C)c1cccc(OCCN2CCCC2)c1	M1 antag 32.7
CCn1cc(C(=O)NCCCOC(C)C)c(=O)c2cc(S(=O)(=O)N3CCOCC3)ccc21	none
COc1ccc(-c2[nH]ncc2CN2CCCC(C(=O)c3cccc(OC)c3)C2)cc1 (stereo unspecified)	none
COc1ccc(NC(=O)CSc2nnc(-c3ccncc3)n2C)cc1	none
COc1ccc(C(CC(=O)O)c2ccc3c(c2)OCO3)cc1 (stereo unspecified)	none
CCC(C#CCN1CCOCC1)(CC)OCCC#N	none
N#CC1(NC(=O)COc2cccnc2[N+](=O)[O-])CCCCC1	none
CN(C)c1cccc(NC(=O)C2Cc3c(-c4ccc(Cl)cc4)ccnc3O2)c1 (stereo unspecified)	none
COc1ccc2oc(C(=O)NCC3CCCO3)c(C)c2c1 (stereo unspecified)	none
S=C(NCc1ccncc1)Nc1ccc(Cl)c(Cl)c1	none
Cn1c(=O)[nH]c(=O)c2c1nc(SCC(=O)O)n2CCOc1ccccc1	M1 antag 54.7
C=C(C)CSc1nc2sc3c(c2c(=O)n1C1CCCCC1)CCN(C)C3	M1 antag 31
CC1CCC(C(C)C)C(OC(=O)C[n+]2cccc(C(N)=O)c2)C1 (stereo unspecified)	none
CCN(CC)CCOC(=O)C1(c2ccccc2)CCOCC1	none
CCc1nc2c(OCC(=O)C(C)(C)C)cccn2c1N(C)C(=O)c1cccs1	none
CCOc1ccc(N2C(=O)/C(=C/c3ccco3)N(C)C2=S)cc1	CHO-K1 Ca antag 27
CCOC(=O)C1CCCN(c2ncnc3c2cnn3-c2cccc(C)c2)C1 (stereo unspecified)	M1 ag 44
O=C(CSc1ncccn1)c1ccccc1Br	CHO-K1 Ca antag 27
COc1ccc(N2CCN(CC(O)COC(c3ccc(F)cc3)c3ccc(F)cc3)CC2)cc1 (stereo unspecified)	M1 antag 39
CN(C)c1ccc(C2CC(=O)NC3=C2C(=O)CC(C)(C)C3)cc1 (stereo unspecified)	none
Cc1c(CC(=O)N2CCC(O)CC2)c(=O)oc2cc3c(cc12)CCC1(CCCCC1)O3	none
O=C(c1ccc(Cl)cc1)C1CCCN(Cc2cnn(-c3ccccc3)c2)C1 (stereo unspecified)	none
Cc1cccc2cc(-c3nc4c(C)cccn4c3NCc3ccco3)c(=O)[nH]c12	M1 antag 28
COc1ccc(-c2csc(NC(=O)c3nc(-c4ccccc4)oc3C)n2)cc1	CHO-K1 Ca antag 31
COc1ccc(-n2sc3c(c2=S)-c2cc(OC)ccc2NC3(C)C)cc1	none
O=C(CCCSc1nc2ccccc2[nH]1)N1CCN(c2ccc([N+](=O)[O-])cc2)CC1	M1 antag 43.5
CN1C(=O)C(CC(=O)Nc2ccc(F)cc2)N(NC(=O)c2cccc(F)c2)C1=S (stereo unspecified)	M1 antag 49.5
CN(C)CCCOC(=O)N1c2ccccc2C=Cc2ccccc21	M1 antag 95
COc1ccc(CCn2c(=S)[nH]c3ccc(N4CCOCC4)cc3c2=O)cc1OC	none
C=CCN(Cc1cccc(OC)c1OC)C(=O)Oc1ccccc1	none
CCOC(=O)c1oc2c(O)c(O)ccc2c(=O)c1-c1nncn1-c1ccccc1	none
Cc1ccccc1N=C/C=C1\N(C)c2ccccc2C1(C)C	M1 antag 25
COc1ccc(CNC(=O)C2CCCN2CCc2ccccc2)cc1OC (stereo unspecified)	M1 ag parental 17.1
Nc1ccn(C2OC(COC(=O)C34CC5CC(CC(C5)C3)C4)C(O)C2O)c(=O)n1 (stereo unspecified)	none
CC[N+](C)(CC)CCOC(=O)C1c2ccccc2Oc2ccccc21	M1 antag 97
CN(N=C(c1ccccc1)c1ccccc1)c1ccccc1	none
O=C1Nc2ccccc2C(=O)N2[C@H](c3ccccc3)[C@@H]3C(=O)N(Cc4ccccc4)C(=O)[C@@H]3[C@H]12	M1 ag 23
CCCNCc1cc(Br)ccc1OCC(=O)NCCc1ccccc1	none
